PubChem BioAssay (NCI)
About 83,000 compounds went through this panel and 20% of them were active in at least one assay; those are over-represented in the sample as a whole.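 For each line, cells grew in 96-well plates with the test compound present at a single concentration for 48 hours.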 The source made the active and inactive calls. How the source made its calls: active means growth percent below 10; inactive means the rest.

Each compound was assayed on HCC-2998 colon (assay: NCI-60 one-dose screen, 48 h (100 = growth as untreated, 0 = no growth, -100 = all killed)). Conditions: 10 µM unless noted.

SMILES | growth
O=C(CSc1nc2sc3c(c2c(=O)n1-c1ccc(Cl)cc1)CCCC3)NNC(=O)Nc1cccc(C(F)(F)F)c1 | 38.9% (inactive)
CCCCN1C(=O)/C(=c2\sc3n(c2=O)C2C(NN=3)N(CC)C(=O)N2CC)c2cc(Cl)ccc21 (centres undefined) | 101% (inactive)
COc1cc(OC)c(C2C(Cl)C(=O)N2Nc2ncnc3ccccc23)cc1OC (centres undefined) | 111% (inactive)
CC(=O)Oc1ccccc1C(=O)Nc1ccc(C(=O)/C=C/c2ccncc2)cc1 | 13.3% (inactive)
COc1ccc(/C=C/C(=O)c2ccc(NC(=O)CSc3nnc(-c4ccc5nc(-c6ccc(Cl)cc6)[nH]c5c4)o3)cc2)cc1 | 118% (inactive)
COc1cc(/C=C/C(=O)c2ccc(F)cc2)ccc1Oc1nc(NCCO)nc(N2CCOCC2)n1 | 103% (inactive)
Cn1ccnc1C(=O)/C=C/c1ccc(NC(=O)Nc2ccc(Cl)cc2)cc1 | 90.2% (inactive)
O=C(CSc1nc2sc3c(c2c(=O)n1-c1ccc(Cl)cc1)CCCC3)NNC(=O)Nc1ccc(Cl)c(C(F)(F)F)c1 | 42.4% (inactive)
C#C[C@]1(O)CC[C@H]2[C@@H]3CC=C4c5sc(-c6ccc(F)cn6)nc5CC[C@]4(C)[C@H]3CC[C@@]21C | 65.1% (inactive)
CC(=NNc1ncnc2ccccc12)c1ccc(S(C)(=O)=O)cc1 | 111% (inactive)
COc1ccc(-c2cc(C(=O)N=Nc3c(O)[nH]c4ccccc34)c3ccccc3n2)cc1OC | 97.8% (inactive)
Fc1ccc(-c2cc3nc(C(Cl)Cl)nc(-c4ccc(Cl)cc4)n3n2)cc1 | -60.4% (active)
CN(C)c1ccc(/C=C2\Cc3c(F)ccc(Br)c3C2=O)cc1 | 104% (inactive)
COC(=O)C1CN(S(=O)(=O)/N=C2\NC(=O)NC2=C(Cl)Cl)C1 | 121% (inactive)
c1ccc2c(NCCCn3ccnc3)c3oc4ccccc4c3nc2c1 | 0.465% (active)
Fc1ccc(-c2nc(C(Cl)Cl)nc3cc(-c4ccccc4)nn23)cc1 | -34.7% (active)
N#Cc1c(-c2ccc(F)cc2)nc2c(C#N)c(Nc3ccccc3)nn2c1N | 109% (inactive)
C#Cc1nc(C2=C(C)C(O)CC2)cs1 (centres undefined) | 115% (inactive)
O=C(O)CCCCCN1C(=O)/C(=C/c2ccc(O)c(O)c2)SC1=S | 115% (inactive)
CCN1CCN(/C(=N\c2sc(-c3ccccc3)nc2-c2ccccc2)c2ccccc2)CC1 | 77.1% (inactive)

SMILES | growth
CS(=O)(=O)c1ccc(-c2nc3ccccn3c2/C=N/Nc2nc(-c3ccc(Br)cc3)cs2)cc1 | 120% (inactive)
CS(=O)(=O)Nc1ccc(-c2nn(-c3ccc(S(C)(=O)=O)cc3)cc2/C=C/C(=O)c2ccc(NC(=O)CO[N+](=O)[O-])cc2)cc1 | 101% (inactive)
Clc1ccc(-c2cn3cc(Cc4ccc(Cl)c(Cl)c4)sc3n2)cc1 | 68.1% (inactive)
CC(O)C(NC(=O)C1CCCN1C(=O)CNC(=O)C1CC(=O)NCC(=O)NC(Cc2c[nH]c3ccccc23)C(=O)NC(Cc2ccc(O)cc2)C(=O)NCC(=O)NC(CO)C(=O)NC(CCC(N)=O)C(=O)NC(Cc2c[nH]c3ccccc23)C(=O)N1)C(=O)NCC(=O)NC(CCC(N)=O)C(=O)NC(CCCNC(=N)N)C(=O)NC(CC(=O)O)C(=O)O (centres undefined) | 120% (inactive)
O=C(CSc1nccc(=O)[nH]1)Nc1ccc(-c2nc3ccccc3[nH]2)cc1 | 116% (inactive)
O=c1[nH]c2ccccc2cc1CSc1ccccc1Nc1nccc(-c2ccc(C(F)(F)F)cc2)n1 | 90.4% (inactive)
CCOC(=O)c1c(Nc2ccccc2)nn2c(N)c(C#N)c(-c3ccc(OC)cc3)nc12 | 92.5% (inactive)
COc1ccc(C(=O)/C=C/c2ccc(OCc3ccc(Cl)cc3)c(OC)c2)cc1OC | 84.3% (inactive)
CCCCCCNC(=O)Oc1ccc(/C(=C(/C)c2ccccc2)c2ccc(OCCN3CCCCCC3)cc2)cc1 | 56.7% (inactive)
Clc1ccc2oc3c(OCCCn4ccnc4)c4ccccc4nc3c2c1 | 72.1% (inactive)
COc1ccc(-n2c(SCC(=O)Nc3ccc(-c4nc5ccccc5[nH]4)cc3)nc3ccccc3c2=O)cc1 | 34.8% (inactive)
Cc1cc2nc3c4cc(Cl)ccc4n(CC(=O)NCCN(C)C)c3nc2cc1C | 82.6% (inactive)
Cc1ccc(-c2nc(C(Cl)Cl)nc3cc(-c4ccccc4)nn23)cc1 | -55.8% (active)
C[C@@H]1CN(c2ccc3ncc(C#Cc4cncc(C(=O)Nc5ccc(CN6CCN(C)CC6)c(C(F)(F)F)c5)c4)n3n2)C[C@H](C)O1 | -30% (active)
OC1CCN(CCCOc2c3ccc(Cl)cc3nc3c2oc2ccccc23)CC1 | -68% (active)
CC(C)(C)Nc1nc2c(OCCc3ccccc3)cccn2c1-c1cccc(F)c1 | 4.84% (active)
COc1cc(/C=C/C(=O)c2cc(OC)c(OC)c(OC)c2)ccc1OCc1ccccc1 | 44.6% (inactive)
C#Cc1nc(C2=C(C)C(OC(C)=O)/C(=N/OC(C)=O)C2)cs1 (centres undefined) | 105% (inactive)
COc1ccc(/C=N/NC(=O)c2[nH]c3ccc(Br)cc3c2-c2ccccc2)s1 | 26.8% (inactive)
